The sample as a whole holds a higher share of hits than the screen did.
BL2 CD40 inh: CD40 pathway inhibition in BL2 cells; BL2 NF-kB luciferase reporter, CD40L-induced, 4 h; 83,000 tested, 0.94% active; AID 1053188; inhibition, % at 10 µM;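 active = mean inhibition of at least 50% with a set share of replicates also reaching that level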;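 also: 0% = neutral control wells and 100% = IKK inhibitor VII at 50 µM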
Active calls of the source: *; [ ] = another dose, or the depositor's remark.

SMILES | BL2 CD40 inh
CCOC(=O)c1c(NC(=O)CN2CCCCC2)sc(CN(C)C)c1-c1ccccc1 | 23
COc1ccccc1C(=O)N1C[C@H]2[C@@H](c3ccccc31)[C@H](CO)N2Cc1ccc(F)cc1 | 5[25 µM]
Cc1cc(O)c(C(C)C)cc1C1(c2cc(C(C)C)c(O)cc2C)OC(=O)c2ccccc21 | 39*
CC(C)NC(=O)N1CC(=O)N2[C@@H](CO)[C@H](c3ccc(/C=C/c4ccccc4)cc3)[C@@H]2C1 | -1[25 µM]
CNc1ccc(C(=O)c2ccccc2C(=O)O)cc1[N+](=O)[O-] | 1
Cc1sc2ncnc(SCc3ccco3)c2c1C | 4
CC[n+]1c(/C=C(/C)SC)sc2ccccc21 | 26
O=C1C=CC(=O)N1c1cccc2cccnc12 | 50*
C[C@@H]1CN([C@@H](C)CO)C(=O)c2ccccc2-c2ccccc2CO[C@H]1CN(C)C(=O)N[C@H](C)c1ccccc1 | -26[25 µM]
CC1=C(C#N)c2nc(N)c(C#N)c(C)c2/C1=C\c1ccccc1 | 49*
O=C(C[C@H]1C[C@@H]2c3cc(NC(=O)C4CCOCC4)ccc3O[C@@H]2[C@H](CO)O1)NCCN1CCCCC1 | -20[25 µM]
C[C@]12CCC3C(CC=C4C[C@@H](O)CC[C@@]43C)C1CCC2[C@]1(C)CCC(=O)O1 (stereo partly drawn) | -7
Cc1sc2ccccc2[n+]1CC(=O)O | -11
c1ccc(CN2CCN(c3nc(-c4ccccn4)nc4ccccc34)CC2)cc1 | -18
C=CC(=O)N1C/C(=C/c2ccc(F)cc2)C(=O)/C(=C\c2ccc(F)cc2)C1 | 68*
COc1ccc2c3c(n(C)c2c1)[C@H](CO)NCC31CCN(C(=O)Nc2ccc(F)cc2F)CC1 | 3[25 µM]
CC=Cc1ccc2n(c1=O)C[C@@H]1[C@@H](CO)[C@H](C(=O)NCCC)N(Cc3cccnc3)[C@H]21 (mixture of isomers) | 6[25 µM]
O=C1Nc2ccccc2CCc2ccccc21 | 3
COCC#Cc1ccc([C@H]2[C@H]3CN(C(=O)C4CCCCC4)CC(=O)N3[C@H]2CO)cc1 | 2[25 µM]
CC(C)CN(C[C@H]1N[C@@H](CO)[C@@H]1c1ccc(-c2cncnc2)cc1)C(=O)C1CC1 | 3[25 µM]
CC12CN3CC(C)(CN(C1)C3c1ccc3ccccc3c1O)C2=O (stereo not drawn) | 7
C/C=C/c1ccc([C@@H]2[C@@H](CO)N(C(=O)CC)[C@H]2CN(C)S(C)(=O)=O)cc1 | -6[25 µM]
Cc1cc(C)nc(NNS(=O)(=O)c2ccc(Cl)cc2)n1 | 3
CCOC(=O)c1c(SCCN2CCCCC2)n(-c2ccccc2)c(=S)n(-c2ccccc2)c1=O | 95*
C[C@H]1CN([C@@H](C)CO)C(=O)c2ccccc2-c2ccccc2CO[C@@H]1CN(C)S(=O)(=O)c1ccsc1 | 0
SMILES | BL2 CD40 inh
COc1cccc(CN(C)C(=O)C23CC4CC(CC(NC(C)=O)(C4)C2)C3)c1OC | 5
O=C(NCCc1ccccc1)[C@H]1[C@H](CO)[C@H]2Cn3c(cccc3=O)[C@@H]1N2CC1CC1 | 2[25 µM]
CC(C)NC(=O)N1CC(=O)N2[C@H](CO)[C@@H](c3ccc(/C=C/c4ccccc4)cc3)[C@H]2C1 | 53*[25 µM]
CNC[C@@H]1Oc2c(NC(=O)NC(C)C)cccc2C(=O)N(C)C[C@H]1C | 2
N#Cc1cccc(-c2ccc(C3[C@H]4CNC[C@@H]3N4Cc3cccc(F)c3)cc2)c1 (stereo partly drawn) | 0[25 µM]
N#C[C@H]1N[C@H](CO)[C@H]1c1ccc(C#CC2CCCC2)cc1 | 62*
Cc1noc(C)c1NC(=O)Nc1ccc2c(c1)C(=O)N([C@@H](C)CO)C[C@@H](C)[C@H](CN(C)Cc1ccc3c(c1)OCO3)OCCCC[C@H](C)O2 | -5[25 µM]
Cc1sc2ncnc(Sc3nnnn3-c3ccccc3)c2c1C | 47*
CCN(CC(=O)Nc1ccc(NC(C)=O)cc1)C(=O)C1CCCN(C(=O)c2ccc(Cl)cc2)C1 (stereo not drawn) | 28*
OCC[n+]1ccc(/C=C/c2c[nH]c3ccccc23)cc1 | 5
C[C@H]1CN(C)C(=O)c2cc(N)ccc2O[C@@H]1CN(C)S(C)(=O)=O | -3
COc1ccccc1CNC(=O)C[C@H]1C[C@@H]2c3cc(NS(=O)(=O)c4ccc(F)cc4)ccc3O[C@@H]2[C@H](CO)O1 | -7[25 µM]
O=C(NCc1ccc(F)cc1)[C@@H]1[C@@H](CO)[C@@H]2Cn3c(ccc(-c4cccnc4)c3=O)[C@H]1N2 | 3[25 µM]
Cc1ccc(-c2ccc(C3[C@@H]4CN(C(=O)Nc5ccc(C(F)(F)F)cc5)C[C@H]3N4)cc2)cc1 (stereo partly drawn) | 25[25 µM]
COc1cccc(NC(=O)N(C)C[C@H]2Oc3ncc(/C=C/c4ccccc4)cc3C(=O)N([C@@H](C)CO)C[C@H]2C)c1 | 1[25 µM]
COc1ccccc1-c1ccccc1[C@@H]1[C@@H](C#N)N(C(=O)C2CC2)[C@H]1CO | -11[25 µM]
c1ccc(-c2noc(-c3ccncc3)n2)nc1 | -47
COc1cccc(S(=O)(=O)N(C)C[C@@H]2OCc3ccccc3-c3ccccc3C(=O)N([C@@H](C)CO)C[C@@H]2C)c1 | -6[25 µM]
Cc1ccccc1OCC(=O)Nc1cccc(C(=O)O)c1 | 91*
C[C@H]1CN([C@@H](C)CO)C(=O)Cc2cc(NC(=O)Cn3cnnn3)ccc2O[C@@H]1CN(C)C(=O)Nc1ccc(C(F)(F)F)cc1 | -3[25 µM]
CCCCCCCCN1C(=O)C(C(C)=O)=C(C)C1(C)O (stereo not drawn) | 5[25 µM]
Oc1cc2c(cc1C(c1ccc(Br)cc1)N1CCCC1)OCO2 (stereo not drawn) | 86*
O=C(c1cnccn1)N1CC(=O)N2[C@H](CO)[C@@H](c3ccc(-c4cccc(F)c4)cc3)[C@@H]2C1 | -3[25 µM]
CC(=O)N(CCC(Cc1ccccc1)c1ccc2c(c1)OCO2)Cc1ccccc1F (stereo not drawn) | 12
CC(C)NC(=O)Nc1cccc2c1O[C@H](CN(C)C)[C@@H](C)CN(C)C2=O | -2
SMILES | BL2 CD40 inh
O=C(c1ccc(Nc2nccc(-c3cc4ccccc4s3)n2)cc1)N1CCC(N2CCCC2)CC1 | 68*[25 µM]
Cc1nc(-c2ccc(F)cc2)c(CC(=O)NCC(=O)Nc2ccc(F)c(F)c2)s1 | -4
CC(=NNc1nc2ccccc2s1)c1ncccn1 | -13
OC(CCN1CCC2CCC(C2)C1)c1ccc(Br)cc1 (stereo not drawn) | 9
OC(COC(c1ccc(F)cc1)c1ccc(F)cc1)CN1CCCC1 (stereo not drawn) | 6
C[C@H]1CN(C)C(=O)Cc2cc(NS(C)(=O)=O)ccc2O[C@@H]1CN(C)S(C)(=O)=O | -4
CN(C)C(=O)C[C@@H]1CC[C@@H]2[C@@H](COc3ccc(NC(=O)C4CCC4)cc3C(=O)N2C)O1 | -2
COc1ccc(C(=O)[C@H]2[C@H]3C(=O)N(c4ccccc4)C(=O)[C@H]3C3C=CC=NN32)cc1 (stereo partly drawn) | -45
C[C@H](CO)N1C[C@H](C)[C@@H](CN(C)C)Oc2ccc(NC(=O)CCCN(C)C)cc2CC1=O | 4[25 µM]

Source: PubChem
